Bioassay records (PubChem)
D2 ag-1 = Beta-Arrestin HTS for Positive Allosteric Modulators of the Human D2 Dopamine Receptor: Agonists; activation, % (no concentration beside the values); AID 624465, 2012; D(2) dopamine receptor (Homo sapiens), P14416; DiscoveRx PathHunter D2 beta-arrestin, luminescence, 90 min; 100% = 57 uM dopamine signal; 360,000 tested, 0.084% active; in the data active = activation above about 40%
Target sequence (P14416 whole entry, looked up): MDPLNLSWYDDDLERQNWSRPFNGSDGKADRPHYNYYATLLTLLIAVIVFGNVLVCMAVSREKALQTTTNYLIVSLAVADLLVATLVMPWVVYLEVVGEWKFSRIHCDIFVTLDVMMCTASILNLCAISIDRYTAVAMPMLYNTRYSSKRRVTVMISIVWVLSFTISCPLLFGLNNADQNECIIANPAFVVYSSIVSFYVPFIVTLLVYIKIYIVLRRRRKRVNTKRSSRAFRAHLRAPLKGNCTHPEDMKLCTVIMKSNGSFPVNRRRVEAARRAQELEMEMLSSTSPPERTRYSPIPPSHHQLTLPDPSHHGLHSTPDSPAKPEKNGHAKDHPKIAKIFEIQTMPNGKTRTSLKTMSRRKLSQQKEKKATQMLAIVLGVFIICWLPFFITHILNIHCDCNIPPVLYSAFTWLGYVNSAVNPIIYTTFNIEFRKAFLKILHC
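DiscoveRx PathHunter D2 beta-arrestin cells (2,100/well) attached overnight, then compound-stimulated 90 min at 37 C in HBSS/10 mM HEPES/0.1% Tween-20 buffer; beta-galactosidase complementation read by luminescence after 1 h at ambient temperature. Dopamine 57 uM final (EC100) as control.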
D2 PAM-1 = HTS Assay for Positive Allosteric Modulators of the Human D2 Dopamine Receptor: Primary Screen for Potentiators; D(2) dopamine receptor (Homo sapiens), P14416; HEK293 T-REx D2, calcium flux, EC20 dopamine potentiation; potentiation, % at 10 µM; 340,000 tested, 0.34% active; AID 485347, 2010;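 active = potentiation over 3 SD above the plate norm, cut at about 30% in these data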; also: 0% is about no effect
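Potentiation of an EC20 dopamine calcium response is measured in a force-coupled, tetracycline-inducible Hek293 Trex D2 line. Compound-only kinetic reads over 180 s flag agonists before dopamine addition.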
D2 PAM-2 = Beta-Arrestin HTS for Positive Allosteric Modulators of the Human D2 Dopamine Receptor: Potentiators. D(2) dopamine receptor (Homo sapiens), P14416. DiscoveRx D2 beta-arrestin cells, luminescence, 90 min; 100% = 57 uM dopamine signal. potentiation, % (test concentration not listed). 360,000 tested, 0.23% active. AID 624464, 2012; in the data active = potentiation above about 50%
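D2 cells co-treated with compound plus 50 nM dopamine (EC20) for 90 min at 37 deg C to detect potentiation. Beta-arrestin recruitment was read as enzyme-fragment luminescence after 1 h at ambient temperature. Full response was set by 57 uM dopamine.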
D2 antagonist = HTS Assay for Allosteric Antagonists of the Human D2 Dopamine Receptor: Primary Screen for Antagonists; D(2) dopamine receptor (Homo sapiens), P14416; HEK293 TREx D2 cells, calcium flux, dopamine EC80; inhibition, % at 10 µM; 340,000 tested, 2% active; in the data active = inhibition above about 30%; inactive = below that, where a call was filed; also: 0% is about no effect
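Measurement of antagonist activity uses fluorescent calcium dye in inducible HEK293 T-REx D2 cells: 10 s baseline, compound addition with 180 s read, EC80 dopamine addition with a further 180 s read.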
D2 ag-2 = HTS Assay for Allosteric Agonists of the Human D2 Dopamine Receptor: Primary Screen for Agonists | AID 485358, 2010 | D(2) dopamine receptor (Homo sapiens), P14416 | HEK293 T-REx D2 cells, calcium flux agonist mode | activation, % at 2 µM | 340,000 tested, 0.53% active;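 active = activation over 3 SD above normal in the single-dose calcium agonist read, cut at about 30% in these data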; also: 0% is about no effect
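Tetracycline-induced HEK293 T-REx cells with force-coupled D2 receptor, plated overnight at 30 C, loaded with no-wash calcium dye. After a 10 s baseline, compound was pin-added and calcium flux read kinetically for 180 s; calcium rises flagged agonists.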
* marks the source's active call; other numbers are inactive results; ? = inconclusive; nt = no result shown. Only some compounds are listed: those with a hit (about 2.4% of all), similar ones and a draw of the others.

SMILES | D2 ag-1 | D2 PAM-1 | D2 PAM-2 | D2 antagonist | D2 ag-2
CCn1cc(/C=N/NC(=O)c2cc3c(ccc4ccccc43)o2)c2ccccc21 | 0.3 | 35.2* | ? | -4.9 | 0.1
CCC(CO)NC(=O)C(=O)Nc1c2c(nn1-c1ccc(F)cc1)CSC2 (stereo unspecified) | nt | -11.6 | nt | nt | 1.0
CS(=O)(=O)N(CC(N)=O)c1cccc(Br)c1 | 0.9 | 47.7* | ? | -3.8 | 0.8
CC(=O)N1c2ccc(S(=O)(=O)N3CCCC3C(=O)Nc3ccc(C)cc3)cc2CC1C (stereo unspecified) | 14.1 | 4.8 | -2.2 | 36.7* | -0.4
COCc1nn2cc(-c3ccc(C)cc3)nc2s1 | nt | 1.4 | nt | nt | -0.6
O=C(CCNC(=O)N1CC(=O)Nc2ccccc21)NCc1ccc(F)cc1 | -10.0 | -12.7 | -27.4 | 51.6* | -0.1
CCOc1cc(C#N)ccc1OCC(=O)NNC(=O)CC1CCS(=O)(=O)C1 (stereo unspecified) | 4.7 | 5.2 | -12.3 | -6.7 | 0.4
COc1cccc(NC(=O)CC(=O)c2ccccc2)c1 | -3.1 | -8.4 | -10.7 | -7.7 | 0.1
COc1ccc(/C=C2\SC(N3CCc4ccccc4C3)=NC2=O)cc1OC | -0.8 | -20.4 | -24.7 | 53.1* | 0.0
Cc1ccc(NC(=O)CSc2nc(-c3ccccc3Cl)nc3cc(=O)[nH]n23)c(C)c1 | nt | -1.3 | nt | nt | 0.1
COc1ccc(C(=O)NCC(c2ccc3c(c2)OCO3)N2CCN(C)CC2)cc1OC (stereo unspecified) | nt | -5.8 | nt | nt | -1.9
Oc1ccc(-c2csc(-c3ccccc3)n2)cc1O | 3.6 | -0.6 | 15.5 | -22.2 | -0.5
COc1cc2[nH]c(=O)n(CCCCCC(=O)N3CCN(c4ccc(Cl)cc4)CC3)c(=O)c2cc1OC | nt | 9.7 | nt | nt | -0.4
COCCCN1C(=O)c2ccc(C(=O)Nc3cccc(OC)c3)cc2C1=O | -1.1 | 0.2 | -2.5 | 12.8 | 0.5
COc1ccc(-c2noc(CCC(=O)NCCCN3CCC(Cc4ccccc4)CC3)n2)cc1 | 0.0 | nt | -40.5 | nt | nt
O=C(CN1CCN(c2ccccc2)CC1)Nc1cccc(C(F)(F)F)c1 | -0.5 | -31.3 | -21.2 | 21.2 | 2.1
CC1=C(C(=O)OCC2CCCO2)C(c2coc3ccc(C)cc3c2=O)C2=C(CCCC2=O)N1 (stereo unspecified) | -4.1 | 31.1* | -5.9 | -4.8 | 0.2
Cc1ccccc1C(=O)NC1CC2CCC(C1)N2Cc1ccccc1 (stereo unspecified) | -5.2 | -23.8 | -1.3 | 71.7* | 0.3
C=CCc1ccccc1OCC(O)CN1CCN(c2ccccc2)CC1 (stereo unspecified) | nt | -22.0 | nt | nt | -3.8
Cc1ccc(NC(=O)CN2C(=O)c3ccccc3C2=O)nc1 | -6.7 | -6.0 | -6.2 | -7.7 | 0.4
COc1ccccc1N1CCN(C(=S)Nc2ccccc2)CC1 | 4.8 | -5.2 | -12.4 | 47.2* | 0.3
CNCc1c(OCc2ccccc2F)ccc2ccccc12 | -2.7 | -22.2 | -23.8 | 77.8* | -0.2
CCN(CC)c1ccc2cc(C(C)=O)c(=O)oc2c1 | -4.5 | 10.6 | -18.9 | -29.3 | 35.3*
Cc1cccc(OCc2nnc(SCC(=O)NCC3CCCO3)n2C)c1 (stereo unspecified) | -0.7 | 37.4* | -3.8 | 6.6 | -0.4
Oc1cccc(CN2CCCCC2)c1 | -3.3 | -13.2 | -6.8 | 56.4* | 0.7
SMILES | D2 ag-1 | D2 PAM-1 | D2 PAM-2 | D2 antagonist | D2 ag-2
COc1ccc(-n2c(CCC(=O)O)ccc2-c2ccc(F)cc2)c(OC)c1 | 1.4 | 32.2* | -9.8 | 6.6 | 0.0
CCOC(=O)Nc1sc(NS(=O)(=O)c2ccccc2)nc1C | 12.3 | -6.4 | 86.4* | 0.6 | 0.1
O=[N+]([O-])c1cc(-c2nc(-c3ccncc3)no2)cc([N+](=O)[O-])c1 | ? | 2.7 | 95.4* | 6.1 | -0.5
c1ccc(Cn2nnc3c(N4CCc5ccccc54)ncnc32)cc1 | -0.7 | 35.6* | -19.8 | -18.5 | 0.5
COc1ccc(/C=N/NC(=O)c2ccc(CN3c4cccc5cccc(c45)S3(=O)=O)cc2)cc1 | 0.2 | 38.2* | 4.9 | 2.6 | 1.2
COc1ccc(Cn2c(CNS(=O)(=O)c3ccc(Cl)s3)nc3cccnc32)cc1 | nt | 0.2 | nt | nt | 0.5
O=C(NC1CCCC1)c1cc(-c2ccc(Cl)cc2Cl)on1 | 0.0 | -9.5 | -2.9 | 30.8* | -0.3
CC(C)NCC(O)c1ccc(O)c(O)c1 (stereo unspecified) | -1.0 | 33.2* | -2.2 | 17.3 | 5.0
O=C(COc1ccc(Br)cc1)N1CCN(c2ccccc2)CC1 | -1.1 | -14.6 | 14.9 | 23.5 | 0.4
CCc1ccc(N=c2c([N+](=O)[O-])nn(-c3ccccc3)n2O)cc1 | 13.1 | 3.9 | 89.5* | 8.1 | 0.7
COc1ccccc1N1CCN(CCC(=O)Nc2ccc(F)cc2)CC1 | -4.7 | -23.1 | -27.7 | 66.4* | 5.1
Fc1ccc([C@@H]2CCNC[C@H]2COc2ccc3c(c2)OCO3)cc1 | 2.9 | -9.4 | -6.1 | 40.7* | 14.6
COc1cc(O)c(C(CCN2CCN(c3ccccc3)CC2)c2ccc(N(C)C)cc2)c(OC)c1 (stereo unspecified) | -0.6 | -16.5 | -24.2 | 32.1* | 0.7
COc1ccc(C(=O)NC2CC3CCCC(C2)N3Cc2ccccc2)cc1OC (stereo unspecified) | -4.9 | -31.4 | -5.4 | 81.7* | 0.1
CCCN1CNC(=S)N(c2ccc(C(=O)OCC)cc2)C1 | -2.7 | -3.6 | 3.4 | -1.1 | -0.3
COc1ccccc1N(CC(=O)NCc1ccco1)C(=O)CCC(=O)Nc1ccccn1 | -0.8 | 31.8* | 3.0 | -6.7 | -1.0
COc1cc(Cl)c(C)cc1NC(=O)CSc1cc(-c2ccccc2)nc(C)n1 | nt | -16.6 | nt | nt | 0.8
CCCCNc1ccc2c(c1)C1CC2CCN1C(=O)OCc1ccccc1 (stereo unspecified) | -1.9 | nt | -8.1 | nt | nt
CCc1nnc(NC(=O)c2ccc(S(=O)(=O)N3CCCC3)cc2)s1 | -1.6 | -0.6 | -5.6 | -24.4 | 0.4
CC1CCCC(C)N1C(=O)CSc1nnc(C2CCCCC2)o1 (stereo unspecified) | -4.8 | -8.4 | -16.8 | 90.3* | 0.0
COc1cccc(CN2CCN(Cc3cccc(Oc4ccccc4)c3)CC2)c1OC | -3.0 | -24.4 | -41.0 | -15.8 | -0.5
Cc1cc(N2CC(=O)N(CCc3ccccc3)C(=O)C2)n2ncnc2n1 | 0.2 | -6.5 | -3.4 | 32.0* | -0.5
CNCc1c(OCc2ccccc2)ccc2ccccc12 | -2.9 | -10.3 | -10.4 | 79.2* | 0.4
Cc1cccc(Cn2cc3c(=O)n(CC(=O)Nc4ccc(C)c(F)c4)nc-3c3cc(F)ccc32)c1 | nt | 6.9 | nt | nt | 1.0
CC1(C)CC(NCCN2CCN(C3=CC(=C(C#N)C#N)CC(C)(C)C3)CC2)=CC(=C(C#N)C#N)C1 | -1.6 | 19.6 | -8.3 | -0.8 | -0.9
